Assay outcomes (PubChem)
Most compounds without a hit are left out; they make up all but 9.2% or so of the library.
SMN2 splice enh: increases expression of the SMN2 splice variant | HEK293 SMN2-luciferase splicing reporter, luminescence, 30-36 h | Potency, µM (titrated, usually from 46.1 µM), inactives show at the highest dose activity change, positive = activation, actives largely listed as activators | 210,000 tested, 2.8% active | AID 1458; also: % of control where 0% means no effect; nearly all actives have a fitted effect of over 55% in size
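HEK293 cells carry an SMN2 […]–luciferase reporter in which exon 7 inclusion puts luciferase in frame. Cells were plated 10-12 h before compound addition, then incubated 30-36 h at 37C. ONE-Glo luminescence was read; sodium butyrate at 4.5 mM final served as control.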
FLuc modulator: counter-screen for miR-21 project: firefly luciferase inhibitors or activators; purified FLuc, Km substrates, luminescence inhibition; Potency, µM (top dose mostly 57.5 µM), inactives show at the highest dose activity change, negative = inhibition, most hits filed as inhibitors; 360,000 tested, 6.9% active;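 also: plate controls were vehicle for no effect and reference inhibitor for full effect; nearly all actives have a fitted effect of over 55% in size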
Target sequence (P08659 whole entry, looked up): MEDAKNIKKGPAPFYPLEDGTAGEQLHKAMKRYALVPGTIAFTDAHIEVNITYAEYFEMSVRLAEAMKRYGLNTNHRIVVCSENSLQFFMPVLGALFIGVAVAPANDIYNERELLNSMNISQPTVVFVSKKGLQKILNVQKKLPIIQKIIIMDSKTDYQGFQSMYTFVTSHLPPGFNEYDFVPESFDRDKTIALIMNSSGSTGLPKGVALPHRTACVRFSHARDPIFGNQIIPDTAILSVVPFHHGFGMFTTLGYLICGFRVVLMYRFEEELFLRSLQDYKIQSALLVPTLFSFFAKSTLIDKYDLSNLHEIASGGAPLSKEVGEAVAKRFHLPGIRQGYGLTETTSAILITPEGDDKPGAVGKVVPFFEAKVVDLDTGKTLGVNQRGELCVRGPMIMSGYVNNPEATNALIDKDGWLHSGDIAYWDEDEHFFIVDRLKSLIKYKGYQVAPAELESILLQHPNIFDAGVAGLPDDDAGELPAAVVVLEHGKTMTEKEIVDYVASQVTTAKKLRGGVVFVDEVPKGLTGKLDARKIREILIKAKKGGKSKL
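Biochemical qHTS of compounds, final roughly 60 µM downward over six points, against 10 nM purified firefly luciferase using Km concentrations of substrates (10 uM D-luciferin, 10 uM ATP) in Tris acetate pH 7.5 buffer; luminescence output.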
NPC1 promoter act: activates the NPC1 promoter. Huh7 NPC1 promoter luciferase reporter, 24 h. Potency, µM (series often up to 9.22 µM), inactives show top-dose activation, hits mostly activators. 320,000 tested, 2.4% active; also: % of control where 0% means no effect; nearly all actives have a fitted effect of over 60% in size
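Luminescence read-out of NPC1 promoter-driven luciferase in stably transfected Huh7 cells; compounds delivered in DMSO and left 24 h at 37C, 5% CO2, qHTS titration format.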
Rab9 promoter act: activators of Rab9 promoter; AID 485297; Potency, µM (titrated, usually from 9.22 µM), for inactives: at the highest dose activation, negative = inhibition, usual class: activators; Huh7 Rab9 promoter-luciferase reporter, luminescence, 24 h; 320,000 tested, 2.8% active; also: % of control where 0% means no effect; nearly all actives have a fitted effect of over 60% in size
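Rab9 promoter-driven luciferase in stably transfected Huh7 cells; 1500 cells/well rested 2 h, exposed to compound in DMSO for 24 h at 37 °C, 5% CO2. Luminescence read 10 min after adding luciferase reagent at ambient temperature.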
ELG1 genotoxic: genotoxicity induction in ELG1-luciferase HEK293T cells; AID 504466; Potency, µM (highest dose often 46 µM), without a hit: at the top dose activity change, positive = activation, usual class: activators; HEK293T ELG1-luciferase reporter, luminescence, 16 h; 330,000 tested, 1.3% active; also: % of control where 0% means no effect; nearly all actives have a fitted effect of over 60% in size
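ELG1-luciferase HEK293T cells, 2,000/well; compound pinned in; 16 hr, 37 °C, 5% CO2; ONE-Glo, 30 min RT; luminescence on CCD imager.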
ELG1 repair inh: inhibitors of ELG1-dependent DNA repair in HEK293T cells | HEK293T ELG1-luciferase reporter, luminescence, 16 h; DNA damage induced by 5-fluorouridine | Potency, µM (top dose mostly 46.1 µM), inactives show top-dose activity change, negative = inhibition, actives largely listed as inhibitors | AID 504467 | 330,000 tested, 2.3% active; also: % is scaled to controls: 0 for no effect and ±100 for the full control effect; nearly all actives have a fitted effect of over 55% in size
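Quantitative HTS, concentration-response format. 2,000 cells/well co-treated with 5-fluorouridine and compound, 16 hr in 5% CO2 at 37 °C; ONE-Glo luminescence read after 30 min.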
* = called active by the depositor; ? = inconclusive; / = not tested or not shown; [ ] = remark or other dose. Calls follow the shape of the dose curve; as a rule, active = well fitted curve in the direction sought with a large enough effect; inconclusive = small, poorly fitted or top-dose-only effect, or another doubt; inactive = no such curve, though single readings can be large; an effect the other way counts as inactive or inconclusive. Potency is read from the fitted curve at half-maximal effect.

SMILES	SMN2 splice enh	FLuc modulator	NPC1 promoter act	Rab9 promoter act	ELG1 genotoxic	ELG1 repair inh
COc1ccccc1CNC(=O)c1cccc(Nc2nc3ccccc3n3nnnc23)c1	21.1%	-0.2%	/	/	/	/
COc1cc2c(cc1OC)CN(C(C)C(=O)Nc1ccc(NC(C)=O)cc1)CC2 (configuration not stated)	-6.7%	-0.9%	-0.6%	2.2%	1.7%	?
Cc1onc(-c2ccccc2Cl)c1C(=O)NCc1ccccc1F	/	1.4%	5.0%	1.3%	2.3%	-4.0%
COc1cccc(Nc2c(Nc3cccc(OC)c3)c(=O)c2=O)c1	/	0.7%	-3.4%	-2.8%	-0.1%	10.4%
c1ccc(-n2cnc3cc(NCc4ccccn4)ccc32)cc1	/	15.1µM*	?	?	?	?
O=C(CNc1ccc2c(c1)OCO2)N/N=C\c1ccccc1Cl	0.7%	?	0.0%	-4.8%	0.0%	-0.7%
COC(=O)Nc1ccc(OCC(=O)N2CCOCC2)cc1	5.9%	4.8%	-3.1%	-4.2%	0.2%	2.3%
COc1cc(CNCc2ccccn2)ccc1OCc1ccc(Cl)c(Cl)c1	7.0%	16.9µM*	10.7%	13.5%	9.8%	?
COc1ccc(Br)cc1S(=O)(=O)NCCCN1CCOCC1	/	6.4%	-0.8%	-2.0%	0.2%	-2.6%
Cc1ccc(C(=O)Cn2cnc3ccccc3c2=O)cc1C	?	19µM*	/	/	/	/
Cc1ccc(N2C(=O)N(CC(=O)C(C)(C)C)c3ccccc3S2(=O)=O)cc1C	/	-5.0%	/	/	/	/
Cc1ccc(/C(N)=N/OC(=O)Cc2cccc3ccccc23)cc1	7.3%	-13.4%	0.0%	-4.4%	1.6%	-6.1%
COc1cc(/C=C2\SC(=S)N(CCC(=O)Nc3ccccc3O)C2=O)cc(OC)c1OC	/	-3.7%	11.3%	0.7%	3.0%	7.3µM*
Nc1c(C(=O)Nc2ccc(Br)cc2)sc2nc(-c3ccco3)ccc12	-29.0%	?	23.2%	-3.7%	2.2%	8.4%
CCCn1c(C)cc(C(=O)COc2ncnc3sccc23)c1C	11.2µM*	8.49µM*	2.82µM*	2.24µM*	?	?
CCC(=O)Nc1cccc(-c2ccc(N3CCC(C)CC3)nn2)c1	/	0.135µM*	0.316µM*	0.316µM*	0.731µM*	?
Cc1cc(C)c2c(=O)[nH]c(SCC(=O)c3ccc(C)c(C)c3)nc2n1	13.1%	?	5.6%	-1.7%	-0.4%	-6.0%
CCN(CC)c1ccc(/C=N/NC(=O)c2ccco2)c(O)c1	/	5.36µM*	-5.3%	-17.2%	23.1µM*	?
CC(=O)C1=NN(c2ccccc2)C(c2ccc3c(c2)OCO3)N1c1ccccc1 (configuration not stated)	-5.0%	0.0%	-2.9%	-11.1%	9.9%	?
O=C1N[C@H](Cc2ccccc2)COC(=O)[C@H](Cc2ccc(F)cc2)C/C=C\C[C@@H]1CC(=O)N(CCO)Cc1ccccc1	/	/	/	/	-7.6%	?
O=C(Nc1nccs1)c1ccc(Br)o1	11.2µM*	?	25.0%	?	13.3%	?
CN(C)c1ccc(/C=C/c2nc3ccccc3s2)cc1	-78.9%	0.107µM*	-0.5%	?	-3.7%	-26.3%
COc1ccc(S(=O)(=O)N(C)C)cc1NC(C)C(=O)Nc1cccc(C#N)c1 (configuration not stated)	8.0%	-2.4%	-4.9%	-0.8%	-0.4%	-0.5%
COc1ccc(C(=O)/C=C/c2ccc(OC)c(COc3ccc(F)cc3)c2)cc1	/	5.36µM*	1.8%	19.2%	-2.8%	1.7%
Cc1cc(C)c(S(=O)(=O)N2CCN(C(=O)N(C)C)CC2)c(C)c1	/	?	-5.5%	-0.1%	7.5%	-3.6%
SMILES	SMN2 splice enh	FLuc modulator	NPC1 promoter act	Rab9 promoter act	ELG1 genotoxic	ELG1 repair inh
COc1cccc(Nc2ccccc2C(=O)O)c1	?	26.9µM*	0.8%	12.7%	12.8%	?
Cc1cc(C(=O)COc2ncnc3sccc23)c(C)n1C1CC1	7.4%	-13.2%	?	?	?	?
Cc1cccc(NC(=O)CSc2nnc(-c3cc(C)n(-c4ccccc4)c3C)o2)c1C	5.0%	16.9µM*	-1.0%	-2.5%	-0.4%	?
Cc1cc(C)c(S(=O)(=O)/N=C2\C=C(NS(=O)(=O)c3ccccc3)C(=O)c3ccccc32)c(C)c1	/	-15.8%	10.4%	9.7%	1.6%	-6.2%
Cc1nn2c(N)c(-c3ccccc3)cnc2c1-c1ccc(Cl)cc1	/	5.36µM*	2.51µM*	3.55µM*	?	?
COc1ccc(NC(=O)Nc2nnc(SCC(=O)Nc3cccc(C)c3C)s2)cc1	/	0.601µM*	/	/	/	/
O=C(Nc1ccc(Cl)cc1)Nc1csc([N+](=O)[O-])c1	/	?	1.8%	-23.3%	-4.6%	-2.7%
CCc1nc2ccc(C(=O)NCCc3ccc(SC)cc3)cc2nc1CC	/	0.5%	/	/	/	/
COc1ccc(/C=C/C(=O)c2ccc(O)cc2)cc1	/	3.38µM*	10.5%	?	?	?
CSc1ccc(/C=N/N2CCN(C)CC2)cc1	17.8µM*	21.3µM*	?	3.16µM*	16.8%	?
COC(=O)c1sccc1S(=O)(=O)N(CC(=O)NCc1ccccc1)c1ccc(C)c(C)c1	/	-3.6%	/	/	/	/
CC(=O)Nc1cccc(NC(=O)CSc2nc(C3CC3)nc3ccccc23)c1	/	-8.9%	-10.9%	-2.1%	-26.5%	18.3µM*
Nc1nc(SCC(=O)N2CCCc3ccccc32)n[nH]1	/	/	/	/	4.1%	?
Cc1cc(C)c2c(N)c(C(=O)N/N=C/c3cccnc3)sc2n1	/	?	?	?	11.1%	?
Cc1cccn2c(/C=N/OCc3cccc(F)c3)c(-c3ccc(Cl)cc3)nc12	-19.2%	-2.0%	-1.9%	-3.4%	-4.2%	-13.4%
COCC(=O)Nc1nc2ccc(C)cc2s1	10µM*	9.53µM*	2.51µM*	1.12µM*	2.06µM*	?
CCC(=O)NNc1ncnc2c1cnn2-c1ccc(C)c(Cl)c1	/	21.3µM*	/	/	/	/
O=C1C=C(Nc2ccc(O)cc2)C(=O)c2ccccc21	/	5.36µM*	0.6%	?	?	?
Cc1cc(OCc2cc(C(=O)N(C)C(C)c3ccccn3)no2)cc(C)c1Cl (configuration not stated)	/	19µM*	?	?	?	?
CCOc1ccc2nc(N3CCCC(C(=O)Nc4cc(Cl)c(OC)cc4OC)C3)sc2c1 (configuration not stated)	?	2.69µM*	/	/	/	/
Cc1ccnn1CC(=O)N/N=C/c1cn[nH]c1-c1ccc(F)cc1	/	4.4%	-1.2%	-5.9%	-3.1%	?
COc1cc(NC(=O)COc2c(C)cc(C)cc2[N+](=O)[O-])c(OC)cc1Cl	0.8%	6.2%	-0.7%	-2.2%	-0.6%	?
Cn1cccc1CNC(=O)Nc1ccc(Cl)c(Cl)c1	?	8.49µM*	3.98µM*	3.16µM*	?	?
